Activity calls are given as the source filed them.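 The calls were made as follows: active = IC50 at or below 10 µM; inconclusive = IC50 above 10 µM but below 20 µM; inactive = IC50 of 20 µM or more.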

Sequence of Neuropeptide S receptor (Homo sapiens) (Q6W5P4 whole entry, looked up): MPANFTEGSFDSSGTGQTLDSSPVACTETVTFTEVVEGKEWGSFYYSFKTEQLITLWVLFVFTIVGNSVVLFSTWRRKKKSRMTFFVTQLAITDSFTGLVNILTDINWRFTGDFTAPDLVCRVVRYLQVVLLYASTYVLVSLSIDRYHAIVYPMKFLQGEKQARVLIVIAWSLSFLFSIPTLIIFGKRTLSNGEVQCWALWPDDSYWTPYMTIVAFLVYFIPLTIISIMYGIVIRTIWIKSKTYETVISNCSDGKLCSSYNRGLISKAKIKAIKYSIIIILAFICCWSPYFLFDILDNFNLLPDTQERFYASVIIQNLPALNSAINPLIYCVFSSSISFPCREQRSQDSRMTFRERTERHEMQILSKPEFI

This assay concerns the target Neuropeptide S receptor (Homo sapiens) (UniProt Q6W5P4). Kind of assay: Robust Characterization of Calcium Signal Transduction Antagonists of the Neuropeptide S Receptor: SAR. Conditions: CHO-NPSR cells, NPS-induced calcium fluorescence (FDSS). The text has this:
Neuropeptide S receptor (NPSR), previously known as GPR154, is a recently de-orphanized G protein coupled receptor. Its endogenous ligand is the 20 amino acids peptide Neuropeptide S (NPS). […] NPS and its receptor are found in various tissues. Specifically they are highly expressed in brain areas that have been implicated in modulation of arousal, stress and anxiety. Central administration of NPS in mice produces an unusual profile of activity by inducing wakefulness and arousal, while at the same time suppressing anxiety. Therefore, NPSR may represent a novel drug target for the treatment of sleep and anxiety disorders. To identify NPSR antagonists, we developed a cell-based assay with transfected NPS receptor. NPS can stimulate the production of cAMP as well as release intracellular calcium in Chinese hamster ovary cells stably expressing NPS receptor. This change in intracellular calcium can be detected using a calcium indicator dye on a calcium imaging plate reader system (FDSS). This particular assay uses a high density of sampling across concentration-response space to establish more confidence estimates of potency. NIH Chemical Genomics Center [NCGC] NIH Molecular Libraries Probe Production centers Network [MLPCN] MLPCN Grant: DA026210 Assay Submitter (PI): Heilig, Markus Alexander
A Chinese hamster ovary (CHO) cell line stably expressing the NPS receptor (CHO-NPSR) was obtained from Dr. Heilig lab at NIAAA and maintained in F-12 Kaighn's media (Invitrogen, Carlsbad, CA, 21127) supplemented with 10 % FBS, 100 units/ml penicillin, 100 ug/ml streptomycin and 250 ug/ml geneticin at 37C, 5% CO2 in a humidified atmosphere. Before the assay, aliquots of cells were frozen and stored at -135C. The assay was performed on a FDSS-7000 kinetic plate reader in 1536-well format. For both agonist (1-220s) and antagonist (221-400s) phases, the maximums of kinetic fluorescence responses were converted separately into text files using the instrument's software data export utility. Data for agonist response were normalized to the controls for basal activity (DMSO only) and 100% activation (NPS). Data for antagonist response were normalized to the controls for basal activity (DMSO only) and 100% inhibition (No NPS control). AC50 values were determined from concentration-response data modeled with the standard Hill equation. NPS 1536-well FDSS assay protocol: (1) Frozen CHO-NPSR cells were thaw, washed once with fresh media and resuspended in F-12 Kaighn's media supplemented with 10 % FBS, 100 units/ml penicillin and 100 ug/ml streptomycin. Cells were plated at 3 ul/well (1200 cells) to black, clear-bottom, tissue-culture treated 1536-well plates, and then cultured at 37C, 5 % CO2 for 16 to 30 hours. […]
The IC50 is the point on the concentration scale where inhibition reaches its midpoint. Consider `Cc1c(P(=S)(c2ccccc2)c2ccccc2)[n+]2ccccc2n1C/C=C/c1ccccc1`, for which the IC50 is 36.5 nM (active).
`O=C1OC(c2ccccc2)(c2ccccc2)N2CCN(C(=O)NCc3ccc(F)cc3)CC12` (centres undefined): the IC50 is 570 nM (active).
Then `CCC(C)(CCN1CCOCC1)N(Cc1cc2ccccc2n(C)c1=O)C(=O)C1CCCCC1` (centres undefined), with 57.8 nM (active); and `COc1ccc(C2c3c(ncn(CCN4CCOCC4)c3=N)Oc3ccc4ccccc4c32)cc1OC` (centres undefined), with 4940 nM (active).

For the origin of these results see PubChem BioAssay AID624052 (National Center for Advancing Translational Sciences (NCATS), 2012).
